Many of the other results were omitted from the sample, so hits are more common in it than they were.
Methyltransferases: Primary Screen for Target Class Profiling of Small Molecule Inhibitors of Methyltransferases | calls only at 40 µM | purified enzyme, MTase-Glo SAH luminescence; hits give low values | 25,000 compounds, 3.9% hits; call rule not given here
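Each enzyme was assayed with SAM and its substrate. SAH formation detected by MTase-Glo luminescence; single-point 40 uM screen[…].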
The depositor's hits bear a star; i = inactive; + = active, no number; ! = a repeat was not active. On the % scale 0 is the no-effect control and ±100 the full control effect.

SMILES	Methyltransferases
COC[C@H]1NC(=O)CC[C@H]1C(=O)O	i
COCCNC(=O)CCc1nnc2n(Cc3ccc(C)cc3)c(=O)c3ccccc3n12	i
Cc1cccc(-c2n[nH]n3c2nc(=O)c2ccc(C(=O)NCc4ccc5c(c4)OCO5)cc23)c1	i
C=C(CCO)C(=O)OCC1OCC(OC(=O)C(=C)CCO[C@@H]2O[C@H](CO)[C@@H](O)[C@H](O)[C@H]2O)C(O)C1O (stereo partly drawn)	i
Cc1cc(C)cc(N2C(=O)c3cc4sccc4n3CC2(C)C(=O)NC2CCC(C)CC2)c1 (stereo not drawn)	i
C=C(C(=O)O)[C@@H]1CC[C@@]2(C)CC[C@H](O)[C@@]2(C(C)=O)C1	+
CC(CN1C(=O)c2nc3ccccc3n2CC1(C)C(=O)NC1CCCC(C)C1C)c1ccccc1 (stereo not drawn)	i
Cc1ccn(-c2cc(Cl)ccc2[C@@H](Oc2cc(-c3ccc(C[C@H](N)C(=O)O)cc3)nc(N)n2)C(F)(F)F)n1	+
CC(C)CNC(=O)c1ccc2c(=O)n(CC(C)C)c3nn(CC(=O)N(C)c4ccccc4)c(=O)n3c2c1	i
CCOc1ccc(N2C(=O)c3cc4occc4n3CC2(C)C(=O)NC2CCCCCCC2)cc1 (stereo not drawn)	i
O=C(O)CC1C(=O)NCCN1C1Cc2ccccc2C1 (stereo not drawn)	i
COC(=O)c1cc2n(n1)CC(C)(C(=O)NC1CCCCCC1)N(c1cc(OC)cc(OC)c1)C2=O (stereo not drawn)	i
CN(CCCNC(=O)Cn1ccc2cc(S(=O)(=O)N3CCCCC3)ccc21)Cc1ccccc1	i
CC1(C(=O)NC2CCCCCCC2)Cn2c(ccc2-c2ccco2)C(=O)N1Cc1ccccc1 (stereo not drawn)	i
COc1ccc(-n2c(=O)[nH]c3cccnc32)cc1OC	i
O=C1CN(Cc2ccc(F)cc2Cl)S(=O)(=O)c2ccccc2N1Cc1ccccc1	i
C[C@H]1[C@H](C)CC[C@]2(C(=O)O)CC[C@]3(C)C(=CC[C@@H]4[C@@]5(C)C[C@@H](O)[C@H](O)[C@@](C)(CO)[C@@H]5CC[C@]43C)[C@H]12	i
O=C1c2cc3sccc3n2CC(C(=O)NC2CCCCCC2)(c2ccccc2)N1Cc1ccc2c(c1)OCO2 (stereo not drawn)	i
Cc1cc2c(cc1Cl)N(C(=O)Nc1ccnc3ccccc13)CC2	+
Cc1cccc(-c2nnn3c2nc(N2CCCC2)c2ccccc23)c1	i
CCN1CCN(c2ccc(Nc3ccc(-c4ccc(C(N)=O)cc4)n4ncnc34)cc2)CC1	+
CN1CCc2cccc3c2C1Cc1ccc(O)c(O)c1-3 (stereo not drawn)	+
Cc1cccc(C(C)(C)C)c1NC(=O)N1CCN2C(=O)CNC(=O)C2C1 (stereo not drawn)	i
Cc1c(CN2CCN(S(C)(=O)=O)CC2)sc2c(N3CCOCC3)nc(-c3cnc(N)nc3)nc12	+
Cc1[nH]c2ccccc2c1CCNC(=O)c1ccccc1F	i
SMILES	Methyltransferases
COc1ccc(N2CCN(C(=O)c3ccc(Nc4nc5ccccc5n5nnnc45)cc3)CC2)cc1	i
COC[C@H]1C[C@@H](NC2CCN(C(C)=O)CC2)[C@H](O)[C@@H]1O	i
Cc1cnc(-c2ccccc2)n1CC1CCN(S(=O)(=O)Cc2ccccc2F)CC1	i
Cc1ccc(N2C(=O)c3ccc(-c4ccco4)n3CC2(C)C(=O)NCc2ccc(Cl)cc2)cc1F (stereo not drawn)	i
COC(=O)c1ncn2c1C(=O)N(Cc1ccco1)C(C)(C(=O)NC1CCCC1)C2 (stereo not drawn)	i
Fc1ccc(N2CCCCC2)c(NC(=S)c2ccncc2)c1	+
O=[N+]([O-])c1ccc2c(c1)S(=O)(=O)C=C2	i
Cc1ccccc1CC(=O)N1CC(F)(F)C[C@H]1c1nnc(C2CC2)o1	i
C=C1C(=O)OC2CC3(C)C(CC12)C(C)=CC(O)C3OC(C)=O (stereo not drawn)	+
COCCNC(=O)CCc1nnc2n(Cc3ccc(Cl)cc3)c(=O)c3ccccc3n12	i
CCOC(=O)C1CCN(C(=O)c2ccc3nccn3c2)CC1	i
CC1(C(=O)NC2CCCCCC2)Cn2c(cc3ccccc32)C(=O)N1CCN1CCOCC1 (stereo not drawn)	i
COc1cc(C(O)CO)ccc1O (stereo not drawn)	i
Cc1ccc(NS(=O)(=O)c2cc3c(cc2C)n(C)c(=O)n3C)cc1	i
C=Cc1ccc(Cn2nc3n(CCC(C)C)c(=O)c4ccc(C(=O)NC(C)C)cc4n3c2=O)cc1	i
Cc1cccc(CCNC(=O)CCc2nnc3n(Cc4ccc(F)cc4)c(=O)c4ccccc4n23)c1	i
CCCN1C(=O)c2cc(C(=O)NCc3ccc(Cl)cc3)nn2CC1(C)C(=O)NC1CCCC1 (stereo not drawn)	i
COc1ccc(CN2C(=O)c3cc(-c4ccc(OC)cc4)nn3CC2(C)C(=O)NCc2ccccc2OC)cc1 (stereo not drawn)	i
CCN(CC)Cc1ccc2cc(COC(=O)Nc3ccc(C(=O)NO)cc3)ccc2c1	+!
COc1cc(C2Nc3c(cccc3C(F)(F)F)C3C=CCC32)cc(Br)c1OC (stereo not drawn)	i
Cn1ccc2cc3c(cc21)CCN3C(=O)Nc1cccnc1	+
CCCNCCc1ccc(NS(=O)(=O)c2ccc(OC(F)(F)F)cc2)cc1	i
CCOc1ccccc1CN1C(=O)c2cc3sccc3n2CC1(C)C(=O)NC1CCCCC1 (stereo not drawn)	i
COc1cc2ncnc(Nc3cccc(I)c3)c2cc1OC	+
CC(C)OCCCNC(=O)C1(C)Cn2c(cc3ccccc32)C(=O)N1Cc1ccc(Cl)cc1 (stereo not drawn)	i
SMILES	Methyltransferases
CC(C)OCCCn1c(=O)c2ccccc2n2c(SCc3ccc(F)cc3)nnc12	i
COCCOCC(=O)N1CCC(N2C(=O)CCC2C(=O)NCc2ccccc2)CC1 (stereo not drawn)	i
CC[C@@]1(O)C(=O)OCc2c1cc1n(c2=O)Cc2cc3c(CN(C)C)c(O)ccc3nc2-1	+!
OC1(CN2CCC(c3nc(-c4ccccc4)no3)CC2)CNCCOC1 (stereo not drawn)	i
COc1cc(N2CCN(C)CC2)ccc1Nc1nccc(-c2cn(C)c3cnccc23)n1	i
Nc1ncnc2c1ncn2C1CCCC1	i
C/C=C/C=C/C1=C2C(=O)C3(C)C4C(C(=O)CC(O)/C=C/C)=C(O1)C1(C)C2C2(C)OC1(O)C4(C)OC23O (stereo not drawn)	i
Cn1ncc(Cl)c1-c1cc(C(=O)N[C@H](CN)Cc2ccc(F)c(F)c2)sc1Cl	i
C/C(=C\CC/C(C)=C/CC[C@]1(C)CCc2cc(O)cc(C)c2O1)CC/C=C(\C)C(=O)O	+
CC(=O)OC/C=C(\C)C(CC1C(C)=C(OC(C)=O)C(=O)C2C(C)(C)C(O)CCC12C)OC(C)=O (stereo not drawn)	+
CCOc1ccc(Nc2nc3c(S(=O)(=O)c4ccccc4)nnn3c3ccccc23)cc1	i

Screens deposited in PubChem by National Center for Advancing Translational Sciences (NCATS).
